Screening data deposited in PubChem by National Center for Advancing Translational Sciences (NCATS).
Only a selection was taken, and hits are over-represented in it overall.
p53ts 39C tox: kills p53ts cells at the nonpermissive temperature; H1299-p53A138V viability at 39C, ATP luminescence, 24 h; Potency, µM (series often up to 46.1 µM), without a hit: at the top dose activity change, negative = cell killing, usual class: cytotoxic; hit rate 1.5% among 130,000; AID 902; note: potency is the fitted concentration of half-maximal effect; % is set by controls: 0 for no effect and ±100 for the full control effect; nearly all actives have a fitted effect of over 55% in size
Peg3 imprint: induces erasure of genomic imprints in mouse ES cells. mouse ES Peg3-LacZ reporter, beta-gal luminescence, 40 h. Potency, µM (doses to about 60.7 µM), for inactives: top-dose activity change, positive = activation, usual class: activators. hit rate 0.02% among 110,000. AID 1948; note: potency is the fitted concentration of half-maximal effect
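Each well holds 300 Peg3LacZ-Neo (maternal) female ES cells incubated 40 h at 37C, 5% CO2. LacZ is measured by BetaGlo luminescence, with AC50 and maximum efficacy derived from dose-response curves.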
IMPase cell inh: IMPase inhibition in cells; CHO-M1 cells, IP1 accumulation, HTRF TR-FRET ratio; inhibition (IP1 accumulation), % at 46.1 µM; 120,000 tested, under 10 active; AID 901; active = well fitted curve in the direction sought with a large enough effect in the signal ratio, not every such curve was filed as active; inconclusive = small, poorly fitted or top-dose-only effect, or a change in a side signal; inactive = no such curve, though single readings can be large or run the other way; the % refers to the signal ratio;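 note: cells stimulated with carbachol in lithium chloride buffer; plate controls were DMSO basal wells for no effect and reference inhibitor wells for full effect; higher means more IMPase inhibition seen as more IP1 and lower FRET ratio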
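Carbachol-driven Gq signalling in CHO-M1 cells (2000/well) generates IP1. Compounds that block IMPase raise IP1 and so reduce the FRET signal from Eu-anti-IP1 and d2-IP1 after a 10 min room-temperature lysis.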
IkB signaling: suppresses IkB signaling in ABC-DLBCL reporter cells | ABC-DLBCL IkBa-CBG/CBR dual luciferase ratio, 4 h; response scale: scaled: untreated 0%, proteasome inhibitor 100% | hit rate 0.04% among 110,000 | Potency, µM (top dose mostly 57.1 µM), for inactives: top-dose IkBa stabilization activation; active = well fitted curve in the direction sought with a large enough effect in the signal ratio, not every such curve was filed as active; inconclusive = small, poorly fitted or top-dose-only effect, or a change in a side signal; the % refers to the signal ratio;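 note: potency is the fitted concentration of half-maximal effect; the direction sought is a rising ratio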
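Curves were fitted separately to fusion (green), unfused (red) and ratio luminescence, then classed by r2, magnitude and activity. Cells: OCI-Ly3, 4 h compound plus doxycycline at 37C; 10 uM MG-132 defined full response.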
FLuc inh: inhibitors of firefly luciferase; Potency, µM (top dose mostly 57.1 µM), for the others: top-dose activity change, negative = inhibition, hits mostly inhibitors; AID 411; hit rate 2.2% among 72,000; purified firefly luciferase, luminescence, 8 min; P08659; note: potency is the fitted concentration of half-maximal effect; % is set by controls: 0 for no effect and ±100 for the full control effect; nearly all actives have a fitted effect of over 40% in size
Target sequence (P08659 whole entry, looked up): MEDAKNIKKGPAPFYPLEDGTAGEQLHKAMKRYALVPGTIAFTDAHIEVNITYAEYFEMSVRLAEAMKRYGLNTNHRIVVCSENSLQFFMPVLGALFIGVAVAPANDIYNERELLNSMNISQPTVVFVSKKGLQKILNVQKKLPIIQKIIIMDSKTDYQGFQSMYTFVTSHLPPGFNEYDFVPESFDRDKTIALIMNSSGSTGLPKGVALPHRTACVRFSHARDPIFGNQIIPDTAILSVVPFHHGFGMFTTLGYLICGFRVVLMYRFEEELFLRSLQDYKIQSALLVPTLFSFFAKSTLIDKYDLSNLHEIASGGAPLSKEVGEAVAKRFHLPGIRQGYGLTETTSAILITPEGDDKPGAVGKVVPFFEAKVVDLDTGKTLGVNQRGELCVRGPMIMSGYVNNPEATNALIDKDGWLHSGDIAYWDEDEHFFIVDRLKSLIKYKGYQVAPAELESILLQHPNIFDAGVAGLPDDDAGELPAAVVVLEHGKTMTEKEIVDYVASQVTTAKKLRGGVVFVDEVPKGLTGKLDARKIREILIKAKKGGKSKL
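qHTS concentration-response profiling: light output of P. pyralis luciferase with luciferin and 10 uM ATP, imidazole buffer pH 7.2. Read by luminescence after 8-min room-temperature incubation.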
p53ts 32C tox: p53ts cell cytotoxicity, permissive temperature | H1299-p53A138V at 32C, ATP luminescence viability, 24 h | Potency, µM (top dose mostly 46.1 µM), without a hit: at the top dose activity change, negative = cytotoxicity, actives largely listed as cytotoxic | hit rate 0.93% among 130,000;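 note: potency is the fitted concentration of half-maximal effect; 0% = DMSO and -100% = full killing by reference compound; nearly all actives have a fitted effect of over 55% in size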
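Cells: H1299 p53ts (A138V), 600/well, pre-incubated 16–30 h at 37C. Cpd up to 46 uM, 24 h, 32C. Readout: ATPlite luminescence, 20 min RT. Normalization: DMSO vs tamoxifen 100 uM. AC50 by Hill equation.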
* = called active by the depositor; ? = inconclusive; / = not tested or not shown; [ ] = dose if it differs, or a comment. Unless noted, calls come from the whole dose curve; as a rule, active = well fitted curve in the direction sought with a large enough effect; inconclusive = small, poorly fitted or top-dose-only effect, or another doubt; inactive = no such curve, though single readings can be large; an effect the other way counts as inactive or inconclusive.

SMILES | p53ts 39C tox | Peg3 imprint | IMPase cell inh | IkB signaling | FLuc inh | p53ts 32C tox
CS(=O)(=O)N1CCc2cc(C(=O)OCC(=O)c3ccccc3)ccc21 | -5% | -9% | -6 | -1% | 13µM* | -18%
CCOc1ccccc1N(C)C(=O)Cn1cnc2sc(C)c(S(=O)(=O)N3CCC(C)CC3)c2c1=O | 25% | -14%[10.9 µM] | / | 2% | / | 15%
C[C@H]1COC(=O)[C@H]2CCCN2C(=O)[C@@H](C)COC(=O)[C@H](Cc2ccccc2)NC1=O | 6%[9.22 µM] | / | / | / | 0%[11.4 µM] | 5%[9.22 µM]
CC(C)(C)n1ncc2c(=O)n(CC(=O)c3ccc(Cl)cc3)cnc21 | -16% | -14% | 2 | -1% | 20µM* | -1%
CCc1c(C)c2ccc(O)c(CN3CCN(c4ccc(F)cc4)CC3)c2oc1=O | -15% | -13%[10.9 µM] | / | 2% | / | 8%
O=C(Nc1ccccc1)c1cc2ccccc2o1 | ? | / | -6 | / | / | ?
Nc1nc2c(ncn2[C@@H]2C=C[C@@H](CO)C2)c(=O)[nH]1 | -8%[9.22 µM] | 5%[10.9 µM] | / | 0%[11.4 µM] | 3%[11.4 µM] | -5%[9.22 µM]
Cc1ccc(S(=O)(=O)Nc2cc3c(cc2N2CCOCC2)n(C)c(=O)n3C)c(C)c1 | -12% | -6%[10.9 µM] | -1 | -2% | / | 9%
Cc1ccc2scc(N3CCCCC3C)c(=O)c2c1 (stereo unspecified) | 6.3µM* | -17%[10.9 µM] | / | 6% | / | 10µM*
Cc1cc(C(=O)Nc2sc3c(c2C#N)CCCC3)no1 | 13µM* | -53% | -2 | 0% | 13µM* | 6.3µM*
Cc1ccc(NC(=O)C(Cc2c[nH]c3ccccc23)NC(=O)OC(C)(C)C)c(C)c1 (stereo unspecified) | -12% | -6%[10.9 µM] | -7 | ? | / | -4%
COc1ccc(N2CCN(C(=O)C(C)n3nc(C)c4sc5ccccc5c4c3=O)CC2)cc1 (stereo unspecified) | 10µM* | -31%[10.9 µM] | / | -5% | / | 10µM*
COc1cccc(NC(=O)CSc2nnc(-c3cc(C)n(-c4ccccc4)c3C)o2)c1 | 20µM* | -61% | 9 | ? | -22% | -23%
CCC(=O)Nc1ccc(NC(=O)c2ccco2)c(OC)c1 | -5% | 4% | 0 | -2% | -16% | -12%
COc1ccc(-c2coc3cc(O)ccc3c2=O)cc1 | ? | -44% | -4 | 2%[11.4 µM] | -14%[11.4 µM] | ?
O=C(Nc1ccc(Cl)cc1)c1ccc2c(c1)OCO2 | -29% | -66% | -2 | 11% | 4µM* | ?
CC(=O)N=C(N)Sc1nc2ccccc2[nH]1 | -16% | / | -9 | / | 13µM* | -21%
COc1cc2oc(=O)cc(-c3ccc(-c4ccc(NC(C)=O)cc4)cc3)c2c(OC)c1OC | / | -18% | / | / | / | /
Cc1ccc(N=c2oc3cc(O)ccc3cc2C(N)=O)cc1 | 7.9µM* | -26% | ? | ? | 13µM* | ?
CCc1ccc2c(c1)c(=O)c(C(=O)c1ccccc1)cn2CC(=O)Nc1ccc(C)c(Cl)c1 | 16µM* | -28%[10.9 µM] | / | ? | / | -22%
CCOC(=O)c1sc(-c2ccc(F)cc2)cc1N | / | / | 3 | / | / | /
CCCCOc1ccc(-c2nnn(CCC(=O)N3CCOCC3)n2)cc1 | ? | -16% | 2 | 1% | 6.3µM* | ?
CCOC(=O)CSc1nc2c([nH]c3ccccc32)c(=O)n1-c1ccc(OC)cc1 | -25% | -6%[10.9 µM] | / | -1% | / | 12%
Cc1ccc(-n2c(C)cc(C3N=C(N)Nc4nc5ccccc5n43)c2C)c(C)c1 (stereo unspecified) | 20µM* | -52% | 10 | ? | -1% | ?
COc1cccc(-n2c(SCC(=O)Nc3cccc(Cl)c3)nc3c(oc4ccccc43)c2=O)c1 | -11% | 4%[10.9 µM] | / | ? | / | 8%
Clc1ccc(-c2nc3nc4ccccc4nc3n2Cc2ccco2)cc1 | -1% | 2% | 4 | ? | -3% | -5%
C[C@H](O)[C@H](O)[C@@H](O)c1cnc2nc(N)[nH]c(=O)c2n1 | / | / | / | 1%[11.4 µM] | 0%[11.4 µM] | /
Cc1cc(-c2ccc(N=Nc3ccc4c(S(=O)(=O)O)cc(S(=O)(=O)O)c(N)c4c3O)c(C)c2)ccc1N=Nc1ccc2c(S(=O)(=O)O)cc(S(=O)(=O)O)c(N)c2c1O | 16µM* | -44% | ? | ? | 32µM* | 13µM*
CCC(=O)Nc1nc2ccc(S(C)(=O)=O)cc2s1 | 14% | / | -7 | / | / | -13%
